Hit rate of the full screen: of about 5,500 compounds, about 2,000 (36%) were called active. Roughly 18% stayed inconclusive and do not appear here. Cut-off read from the data, not from the text of the source: active = normalized growth mostly below about 0.91 (no sharp cut-off); inconclusive = no clear call, values can overlap the other calls; inactive = mostly above about 0.92. Some of the results follow.
Assay: chemical genetic growth profiling, strain panel (AID 1159580);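 note: tested at 20 µM; growth read once vehicle control cultures reached saturation at 30 °C; 1 = growth at the plate median or of vehicle wells; lower values mean less growth of the strain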
Conditions: S. cerevisiae deletion strains, growth OD

Measured: normalized growth

O=S(=O)(c1cc(Cl)ccc1Cl)N1CCc2ccccc2C1
inactive: locus YAR019C, strain CDC15, stronger effect = lower value 0.98 | locus YBL105C, strain PKC1, stronger effect = lower value 0.977 | locus YBR135W, strain CKS1, stronger effect = lower value 0.971 | locus YBR136W, strain MEC1, stronger effect = lower value 0.983 | locus YBR160W, strain CDC28, stronger effect = lower value 0.982 | locus YDL017W, strain CDC7, stronger effect = lower value 0.982 | locus YDL028C, strain MPS1, stronger effect = lower value 0.976 | locus YDL101C, strain DUN1, stronger effect = lower value 0.981 | locus YDL108W, strain KIN28, stronger effect = lower value 0.98 | locus YDL132W, strain cdc53, stronger effect = lower value 0.973 | locus YDL214C, strain PRR2, stronger effect = lower value 1.02 | locus YDR052C, strain DBF4, stronger effect = lower value 0.983 | locus YDR054C, strain cdc34, stronger effect = lower value 0.977 | locus YDR226W, strain ADK1, stronger effect = lower value 0.978 | locus YDR477W, strain SNF1, stronger effect = lower value 1.02 | locus YER123W, strain YCK3, stronger effect = lower value 1 | locus YER133W, strain GLC7, stronger effect = lower value 1.02 | locus YFL009W, strain cdc4, stronger effect = lower value 0.967 | locus YFL029C, strain CAK1, stronger effect = lower value 0.978 | locus YFR003C, strain YPI1, stronger effect = lower value 0.981 | locus YFR019W, strain FAB1, stronger effect = lower value 0.99 | locus YFR028C, strain CDC14, stronger effect = lower value 0.981 | locus YGR040W, strain KSS1, stronger effect = lower value 1.03 | locus YGR052W, strain FMP48, stronger effect = lower value 1.06 | locus YGR092W, strain DBF2, stronger effect = lower value 0.994 | locus YHR030C, strain SLT2, stronger effect = lower value 0.951 | locus YHR079C, strain IRE1, stronger effect = lower value 0.987 | locus YHR082C, strain KSP1, stronger effect = lower value 1.15 | locus YHR205W, strain SCH9, stronger effect = lower value 0.912 | locus YIL147C, strain SLN1, stronger effect = lower value 0.975 | locus YJL095W, strain BCK1, stronger effect = lower value 0.96 | locus YJL128C, strain PBS2, stronger effect = lower value 0.925 | locus YJL157C, strain FAR1, stronger effect = lower value 1.01 | locus YJR016C, strain ILV3, stronger effect = lower value 0.985 | locus YJR066W, strain TOR1 (second series), stronger effect = lower value 1.02 | locus YJR066W, strain TOR1, stronger effect = lower value 1.11 | locus YKL048C, strain ELM1, stronger effect = lower value 1 | locus YKL067W, strain YNK1, stronger effect = lower value 1 | locus YKL101W, strain HSL1, stronger effect = lower value 0.994 | locus YKL193C, strain SDS22, stronger effect = lower value 0.971 | locus YKL203C, strain TOR2, stronger effect = lower value 1.08 | locus YLR113W, strain HOG1, stronger effect = lower value 0.953 | locus YLR133W, strain CKI1, stronger effect = lower value 1 | locus YLR403W, strain SFP1, stronger effect = lower value 0.964 | locus YML070W, strain DAK1, stronger effect = lower value 1.02 | locus YMR001C, strain CDC5, stronger effect = lower value 0.98 | locus YMR205C, strain PFK2 (second series), stronger effect = lower value 0.995 | locus YMR277W, strain FCP1, stronger effect = lower value 0.982 | locus YNL006W, strain LST8, stronger effect = lower value 0.984 | locus YNL020C, strain ARK1, stronger effect = lower value 1.01 | locus YNL161W, strain CBK1, stronger effect = lower value 0.981 | locus YNL183C, strain NPR1, stronger effect = lower value 1.14 | locus YNL207W, strain RIO2, stronger effect = lower value 0.98 | locus YNL222W, strain SSU72, stronger effect = lower value 0.983 | locus YNL307C, strain MCK1 (second series), stronger effect = lower value 0.999 | locus YOL078W, strain AVO1, stronger effect = lower value 0.975 | locus YOL136C, strain PFK27, stronger effect = lower value 1 | locus YOR061W, strain CKA2, stronger effect = lower value 0.99 | locus YOR119C, strain RIO1, stronger effect = lower value 1.08 | locus YOR231W, strain MKK1, stronger effect = lower value 1.06 | locus YOR329C, strain SCD5, stronger effect = lower value 0.985 | locus YPL031C, strain PHO85, stronger effect = lower value 1.01 | locus YPL153C, strain RAD53, stronger effect = lower value 1.01 | locus YPL204W, strain HRR25, stronger effect = lower value 1.02 | locus YPL209C, strain IPL1, stronger effect = lower value 0.979 | locus YPL256C, strain CLN2, stronger effect = lower value 0.987 | locus YPR025C, strain CCL1, stronger effect = lower value 0.977 | locus YPR106W, strain ISR1, stronger effect = lower value 0.986 | locus YPR111W, strain DBF20, stronger effect = lower value 0.978 | strain NNK1, stronger effect = lower value 0.983 | strain TSCII, stronger effect = lower value 0.985
